Source: PubChem
This excerpt belongs to a sample that is enriched for hits.
TbREL1 inh: TbREL1 RNA ligase inhibitors, primary screen, biochemical, FRET fluorescence. 89,000 tested, 0.49% active. TbREL1 RNA ligation. AID 1117264, 2014. inhibition, % at 9.66 µM;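 active = inhibition above the mean inhibition across all screened compounds plus 3 SD, cut at about 11% in these data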;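 also: 0% = plate median of test wells and 100% = NSC42067 control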
Target sequence (P86926 whole entry, looked up): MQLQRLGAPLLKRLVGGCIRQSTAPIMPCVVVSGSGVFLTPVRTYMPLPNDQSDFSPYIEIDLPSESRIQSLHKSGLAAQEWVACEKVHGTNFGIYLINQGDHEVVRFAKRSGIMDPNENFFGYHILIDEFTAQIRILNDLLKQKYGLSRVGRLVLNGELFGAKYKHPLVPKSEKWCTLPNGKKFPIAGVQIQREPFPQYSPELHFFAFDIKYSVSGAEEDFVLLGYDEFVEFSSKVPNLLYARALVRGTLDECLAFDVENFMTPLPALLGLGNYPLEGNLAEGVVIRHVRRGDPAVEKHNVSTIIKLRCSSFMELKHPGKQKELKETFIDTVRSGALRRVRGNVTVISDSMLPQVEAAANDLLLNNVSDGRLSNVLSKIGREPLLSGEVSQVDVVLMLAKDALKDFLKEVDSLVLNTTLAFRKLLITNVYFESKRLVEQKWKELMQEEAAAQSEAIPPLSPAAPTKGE
TbREL1 confirm: TbREL1 RNA ligase inhibitors, confirmation, biochemical, FRET fluorescence, triplicate; shares compounds with TbREL1 inh; TbREL1 RNA ligation; inhibition, % at 9.66 µM; 390 tested, 37% active;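 active = mean inhibition across replicates above a set limit taken from the earlier primary screen, cut at about 11% in these data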;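 also: 0% = REL1 with substrate and DMSO and 100% = REL1 plus control inhibitor NSC42067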
The depositor's hits bear a star.

SMILES | TbREL1 inh | others
COc1ccc(OC)c(NC(=O)c2ccccc2N(Cc2ccccc2)C(=O)C(C)Cl)c1 (stereo unspecified) | -0.8
O=C(c1ccc([N+](=O)[O-])cc1)N1CCN(C(=O)c2cccnc2)CC1 | -1.6
COCCOc1ccc(C(F)(F)F)cc1NC(=O)CN1C(=O)NC(C)(c2ccc3c(c2)OCO3)C1=O (stereo unspecified) | -2.5
Cc1ccc(Cn2cc(COC(=O)N3CCCC3)nn2)cc1 | 4.3
O=c1/c(=C/c2ccco2)sc2n1CN(c1ccccc1)CN=2 | 4.1
COc1ccc(C2C(C(=O)Nc3c(C)cccc3C)CCC(=O)N2c2ccc(OC)cc2)cc1 (stereo unspecified) | 5.6
COc1ccc(C(=O)OCC(=O)NC23CC4CC(CC(C4)C2)C3)c(OC)c1OC | 3.6
CCOC(=O)c1c(C)n(C)c2cc([N+](=O)[O-])c(O)c([N+](=O)[O-])c12 | 11.2* | TbREL1 confirm=3.0
CC(=O)NCCOc1cccc2ccccc12 | 4.3
Fc1ccc(C2=Nn3c(nnc3C3CCCCC3)SC2)cc1 | -2.3
CC(C)CCN(C)C1CCN(C(=O)Nc2ccc(Cl)cc2)CC1 | 2.8
COC(=O)[C@]12C[C@H](CC(=O)N3CCOCC3)C(=O)N(Cc3ccc(Cl)cc3Cl)C1=C[C@H](C(C)(C)C)O[C@@H]2C | 0.1
CN1CCc2nc(SCC(=O)Nc3ccc(OC(F)(F)F)cc3)c(C#N)c(-c3cccs3)c2C1 | 12.5* | TbREL1 confirm=3.8
Nc1ccc(C(=O)c2cccs2)cc1 | -0.3
COc1ccc(C(CCNCc2ccc(OC(C)C)cc2)c2ccccc2OC)cc1 (stereo unspecified) | 15.0* | TbREL1 confirm=19.2*
Cc1ccc(-c2cc3nc(-c4ccco4)cc(N4CCN(Cc5ccoc5)CC4)n3n2)cc1 | 0.6
Fc1ccc(NC(=S)Nc2ccc3nccnc3c2)cc1 | 12.9* | TbREL1 confirm=4.5
COc1ccc(CN2C(=O)c3cccnc3C2Nc2cc(Cl)ccc2OC)cc1 (stereo unspecified) | 31.8* | TbREL1 confirm=41.3*
O=S1(=O)c2ccc(N3CCCC3)cc2Oc2ccccc2CN1Cc1cn(Cc2cccc(F)c2)nn1 | 10.7
Oc1ccc(Cl)c2cccnc12 | 1.0
O=C(CN1CCN(Cc2ccccc2)CC1)Nc1ccc(-n2cnnn2)cc1 | -1.0
Cc1ccccc1CN1CCCCC(NC(=O)c2ccccc2C(F)(F)F)C1=O (stereo unspecified) | -1.7
CCCCCCCCN1C(=O)[C@@H](CC(=O)N2CCN(C(=O)C3CC3)CC2)C[C@@]2(C(=O)OC)C1=C[C@H](C(C)C)O[C@@H]2C1CC1 | 2.4
CC(=O)c1ccc2c(c1)C1C=CCC1C(c1ccc(S(=O)(=O)N3CCOCC3)cc1)N2 (stereo unspecified) | -1.8
C=CCNCCCCOc1c(Cl)cc(C)cc1Br | 7.1
SMILES | TbREL1 inh | others
COC(=O)[C@@H](Cc1ccccc1)NC(=O)[C@H]1O[C@@H](n2cnc3c(=O)[nH]c(N)nc32)[C@H](O)[C@@H]1O | -4.6
CCCCCCCCN1C(=O)[C@@H](CC(=O)N2CCN(C(=O)C3CC3)CC2)C[C@@]2(C(=O)OC)C1=C[C@H](COCc1ccccc1)O[C@@H]2C | -1.7
O=C1COc2ccc(C(=O)COC(=O)/C=C/c3ccc(Br)o3)cc2N1 | 18.5* | TbREL1 confirm=10.1
COc1cc(Br)cc2cc(C(=O)N3CCN(c4ccccn4)CC3)c(=O)oc12 | 1.2
CCCCCCSc1ccc(-c2nc3ccc(Cl)cn3c2NCCCC)cc1OC | -0.9
COC(=O)C1=C(C)N(Cc2ccc(C(F)(F)F)cc2)C(=NCc2ccc(OC)cc2)NC1c1ccccc1C(F)(F)F (stereo unspecified) | 17.2* | TbREL1 confirm=14.2*
NC(=O)[C@@H]1CC2(CC(c3cccc(NC(=O)CC(c4ccccc4)c4ccccc4)c3)=NO2)CN1C(=O)c1ccc(Cl)cc1 (stereo partly specified) | 0.5
CC(=O)N1CCN(c2cc(-c3ccco3)nc3cc(-c4ccccc4)nn23)CC1 | 10.8
CN1CCN(c2ccc(NC(=O)COc3ccccc3Cl)cc2)CC1 | -0.3
Cc1ccccc1N1CCN(S(=O)(=O)c2ccc3c(c2)n(C)c(=O)c(=O)n3C)CC1 | -2.5
Clc1nssc1=Nc1nncs1 | 18.2* | TbREL1 confirm=19.3*
Cc1cccc(CCNC(=O)CSc2nc3c([nH]2)c(=O)n(C)c(=O)n3C)c1 | -0.8
CC1(C)CC(=O)C=C(Nc2ccccc2NC(=O)c2cc(F)ccc2F)C1 | -2.9
CN(C(=O)COC(=O)c1cccs1)c1c(N)n(Cc2ccccc2)c(=O)[nH]c1=O | -1.1
COc1ccc(Cn2ccc3ccc(-c4ccc5ccn(Cc6ccc(C#N)cc6)c5c4)cc32)cc1 | -2.1
COc1cc2ccc(=O)oc2c(O[C@@H]2O[C@H](CO)[C@@H](O)[C@H](O)[C@H]2O)c1O | -5.4
O=C(CSc1nc2ccccc2n1Cc1ccccc1)NN=Cc1c[nH]c2ccccc12 | -2.1
COC(=O)C1=C(C)N(Cc2ccc(C(F)(F)F)cc2)C(=NCc2cccc(C(F)(F)F)c2)NC1c1ccccc1C(F)(F)F (stereo unspecified) | 19.9* | TbREL1 confirm=25.4*
Cc1cccc(NC(=O)c2cccc3c2-c2ccccc2C3=O)c1C | -0.3
CCCCNCc1cc(Br)c(OCC(=O)NCc2ccccc2)c(OC)c1 | 2.8
CCC(NC(=O)CCCN1C(=O)COc2ccc(C)cc21)c1ccccc1 (stereo unspecified) | -3.0
COC(=O)C1=C(C)N(Cc2ccccc2)C(=S)N[C@H]1c1cccc(C(F)(F)F)c1 | -6.3
CC1(C)CC(NC(=O)Nc2ccc([N+](=O)[O-])cc2)CC(C)(C)N1 | 0.3
C(=N\Nc1nncc2ccccc12)/c1cccnc1 | 1.5
O=C(C1CCN(S(=O)(=O)c2ccc3[nH]c(=O)oc3c2)CC1)N1CCCN(Cc2ccccc2)CC1 | 0.8
SMILES | TbREL1 inh | others
c1ccc(CNc2nc(NCCc3ccncc3)c3sccc3n2)cc1 | -0.1
O=C(CNc1ccc2ccccc2c1)N/N=C/c1ccccn1 | -7.4
Cc1ccc(CNc2ccc3nnc(-c4ccccc4)n3n2)cc1 | 11.1*
CC(C)(C)c1ccc(-c2nnc(SCC(=O)c3ccc([N+](=O)[O-])cc3)n2-c2ccc(Cl)cc2)cc1 | 0.3
Cn1cccc1C(=O)N1CCN(S(=O)(=O)c2ccc(Cl)s2)CC1 | -2.7
O=C(NCc1cccs1)C1C2C=CC3(CN(Cc4ccccc4)C(=O)C13)O2 (stereo unspecified) | 1.6
COc1ccc(-n2cc(COC(=O)NCCc3ccccc3)nn2)cc1 | -0.9
C[C@@H]1CN(C(=O)OC(C)(C)C)CCN1c1ccc(Br)c(C#N)c1 | 1.2
O=C(NCCc1nnc2ccc(NCc3ccc(Cl)cc3)nn12)c1ccccc1 | -0.2
O=C(NCc1ccccc1)OC1CCC12CCC(c1ccccc1)CC2 (stereo unspecified) | -1.7
Cc1ccc(CNc2cnccn2)cc1 | -0.1
O=C(O)CCC(=O)Nc1cccc2cccnc12 | 11.4* | TbREL1 confirm=4.6
COc1cccc(CNc2nc(NCc3ccccc3)nc3ccsc23)c1 | 12.8* | TbREL1 confirm=13.5*
Cn1c(SC/C=C/c2ccccc2)nnc1-c1cccnc1 | -2.4
O=C(NC(C(=O)O)c1ccccc1)c1ccccc1 (stereo unspecified) | 1.4
Oc1ccc(-c2nn[nH]n2)c2cccnc12 | 15.6* | TbREL1 confirm=0.1
COc1cc(C(=O)O)ccc1OCc1ccccc1 | 2.8
CC(C)c1ccccc1NC(=O)[C@@H]1CCCN1S(=O)(=O)c1cccc2cccnc12 | -3.8
Cn1c(Cn2c(=O)sc3ccccc32)nnc1SCC(=O)N1CCCCCC1 | -1.6
O=C(O)c1cc(C(=O)O)c(-c2ccccc2)c(C(=O)O)c1 | 0.3
O=C(Nc1nc(-c2ccco2)c(-c2ccco2)s1)c1cnccn1 | 20.3* | TbREL1 confirm=2.6
Cc1c(P(=S)(c2ccccc2)c2ccccc2)[n+]2ccccc2n1C/C=C/c1ccccc1 | 14.3* | TbREL1 confirm=21.9*
O=c1nc2s/c(=C\c3ccco3)c(=O)n2nc1Cc1ccc(F)cc1 | 0.5
